# SARS 3CLpro inh – SARS-CoV 3CLpro protease inhibition; recombinant SARS-CoV 3CLpro, quenched FRET peptide cleavage; inhibition, % at 6 µM; 290,000 compounds, 0.14% hits; AID 1706; in the data active means inhibition above about 12%
# DUSP3 inh – blocks human VHR1 dual specificity phosphatase | recombinant VHR phosphatase, pNPP absorbance | inhibition, % at 13.3 µM | 290,000 compounds, 0.52% hits | AID 1654; in the data active means inhibition above about 50%
# Target sequence (P51452 whole entry, looked up): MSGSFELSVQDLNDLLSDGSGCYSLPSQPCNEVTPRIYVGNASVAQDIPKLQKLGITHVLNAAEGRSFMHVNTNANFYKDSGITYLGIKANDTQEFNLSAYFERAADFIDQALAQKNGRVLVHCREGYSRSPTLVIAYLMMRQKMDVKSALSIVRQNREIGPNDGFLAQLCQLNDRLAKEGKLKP
# BoNT F protease – blocks Botulinum neurotoxin F light chain protease. inhibition, % at 10 µM. Multiplex microsphere protease cleavage assay, flow cytometry. 360,000 compounds, 0.22% hits. AID 588497; in the data active means inhibition above about 35%, passing the limit was not always enough; inconclusive means no clear call, values can overlap the other calls; further: plate controls were buffer without enzyme for full effect and enzyme alone for no effect
# BoNT-A LC inh2 – BoNT A light chain protease inhibition; 360,000 compounds, 0.17% hits; multiplex microsphere protease substrate cleavage, flow cytometry; AID 588499; inhibition, % at 10 µM; further: plate controls were buffer without enzyme for full effect and enzyme alone for no effect
# Autofluor counter – counter-screen for toxin protease inhibitors: compound fluorescence | compound autofluorescence counterscreen, microsphere flow cytometry; hits give high values | fluorescence intensity (concentration not given with the values) | 360,000 compounds, 3.1% hits; in the data active means fluorescence intensity above about 16000; inconclusive means no clear call, values can overlap the other calls
# Anthrax LF inh2 – anthrax lethal factor protease inhibition; P15917; multiplex microsphere protease cleavage assay, LF; inhibition, % at 10 µM; 360,000 compounds, 0.12% hits; AID 588501; further: plate controls were buffer without enzyme for full effect and enzyme alone for no effect
# The depositor's hits bear a star; ? = inconclusive; · = no result given. Sampled rows, rich in hits. Any-hit rate of the full collection: about 3.9%. Unless noted, no stated cut-off is given here; in the data, active means inhibition above about 30%; inconclusive means no clear call, values can overlap the other calls; inactive means below that.
SMILES,SARS 3CLpro inh,DUSP3 inh,BoNT F protease,BoNT-A LC inh2,Autofluor counter,Anthrax LF inh2
CSc1ncccc1C(=O)NC1CCN(Cc2ccccc2)CC1,-2,88,-1,3,5849,1
O=C(NCc1ccccc1)c1cccn(Cc2cccc(Cl)c2)c1=O,1,12,11,4,3907,-7
NNC(=O)c1ccc(COc2ccccc2)cc1,-1,18,-4,2,2443,1
CCCSc1nc(O)c(CC)c(=O)n1C(C)CC (stereo not drawn),-1,1,11,?,19471*,-9
CCc1nnc(NC(=O)c2cc(S(=O)(=O)N(C)c3ccc(OC)cc3)ccc2Cl)s1,0,1,-2,-3,6844,-1
CSc1ccccc1NC(=O)C1CCCO1 (stereo not drawn),·,-2,2,2,22505*,1
CC(C)(C)c1ccc(-c2noc(CNC(=O)c3ccco3)n2)cc1,3,-2,-3,-1,5315,-4
CCNC(=S)NNC(=O)c1ccc(OC(F)F)cc1,-4,19,2,0,23106*,-2
O=C(Cn1c(=O)oc2ccccc21)N1CCCC1,-1,32,0,0,3116,-20
Cc1ccc(-n2nc3c4c(cccc4c2=O)-c2ccccc2-3)cc1,0,14,9,8,19852*,1
C=CCC[C@H](CCCCC)OC(=O)/C=C/[C@@H](O)[C@H](O)C[C@@H](O)CC=C,·,·,7,0,5882,7
CC(=O)Nc1ccc(S(=O)(=O)Nc2nc3ccccc3nc2Nc2ccc(O)c(C(=O)O)c2)cc1,7,-2,-7,-1,4772,2
O=S1(=O)CCN(OCc2ccc(Cl)cc2)CC1,-6,9,-12,-4,?,5
Cc1ccc(C(=O)N2CCN(C(=O)C3CCCO3)CC2)cc1 (stereo not drawn),·,·,-5,0,4041,-3
CC(C)(C)c1cc(C(=S)N2CCN(CCO)CC2)cc(C(C)(C)C)c1O,-3,2,0,1,23211*,-4
CC12CCC(=O)N1C(C(=O)NNC(=O)c1ccccc1Cl)CS2 (stereo not drawn),·,·,-7,0,2993,-4
Cc1cc(OCCN2CCOCC2)ccc1C(C)C,-4,·,13,4,3964,-3
Cc1c(Br)c([N+](=O)[O-])nn1C(C)C(=O)NCc1cccnc1 (stereo not drawn),-3,14,0,-1,20382*,-8
CC(C)(C#N)NC(=O)C1CCCN1S(=O)(=O)c1ccc2ccccc2c1 (stereo not drawn),5,28,17,0,3732,2
CCCNC(=O)c1cc(OC)c(OC)cc1[N+](=O)[O-],1,5,1,?,24245*,1
CC1CCCN(S(=O)(=O)c2ccc(NC(=O)c3cccc(-n4cnnn4)c3)cc2)C1 (stereo not drawn),0,22,0,1,20061*,-2
CC(=O)Nc1cccc(N2CCCC2=O)c1,1,4,-8,-6,25393*,0
CN1CCN(C(=O)COc2ccc(S(=O)(=O)NCc3ccccc3)cc2Cl)CC1,2,23,-3,0,9545,-7
Cc1ccc(S(=O)(=O)Cn2cnnn2)cc1,5,26,-2,-3,24828*,0
CC/C(=N\NC(=O)C1CCCC1)c1ccc(Br)cc1,-3,50*,9,0,6038,-4
SMILES,SARS 3CLpro inh,DUSP3 inh,BoNT F protease,BoNT-A LC inh2,Autofluor counter,Anthrax LF inh2
COc1ccc(NC(=O)CSc2nnc(-c3ccccc3C)n2C)cc1,2,-5,1,?,19446*,-1
Cc1cc2nc(-c3ccc(F)cc3)c(Cc3ccccc3)n2c(C)c1Br,·,·,4,2,5770,3
Cc1ccc(-c2csc3ncnc(SCC(=O)c4ccc5c(c4)OCCO5)c23)cc1,0,-3,16,?,19619*,1
COc1cccc(C2N=C(c3ccccc3C)NO2)c1OC (stereo not drawn),-1,16,-6,0,4479,-2
C=CCn1c(SCC(=O)NCC2CCCO2)nc2scc(-c3ccco3)c2c1=O (stereo not drawn),-1,-2,4,?,22083*,0
O=C(O)Cn1nc2c3c(cccc3c1=O)-c1ccccc1-2,-4,74,-3,3,2614,-16
CCC1CCCCN1CCCNC(=O)c1ccc(N2CCCC2=O)cc1 (stereo not drawn),3,56*,-6,2,6280,0
CCOC(=O)NNC(=O)c1[nH]c2ccc(Br)cc2c1-c1ccccc1,2,55*,14,3,2933,-8
Cn1c(=O)oc2cc(S(=O)(=O)Nc3cccc(C(=O)O)c3)ccc21,1,4,-4,0,19703*,-5
COc1ccc(N2CCN(CCCNC(=O)c3cc4sccc4n3C)CC2)cc1,2,23,-7,-1,8039,-10
COc1cc(OC)c(OC)cc1CNCc1ccco1,0,23,-19,-4,4058,1
Cc1csc(N=Cc2ccc([N+](=O)[O-])o2)n1,·,·,-23,0,3498,-15
COc1ccccc1N1CCN(C2CCCN(C(=O)c3cscn3)C2)CC1 (stereo not drawn),-3,5,-5,1,5116,0
CCOC(=O)C(C)NC(=O)CCc1nnc2ccc(N3CCC(C)CC3)nn12 (stereo not drawn),1,10,37*,2,4017,-1
COc1ccc(-c2c(C)nn3c(N4CCC(C(=O)NCCN(C)C)CC4)cc(C)nc23)cc1OC,4,7,-2,-2,23368*,-2
O=C(CN1C(=O)C2(OCCO2)c2ccccc21)c1ccc(Cl)cc1,-1,0,0,?,16345*,-3
COC(=O)Cc1c(C)nc2nc(NCc3ccc(Cl)cc3)[nH]n2c1=O,2,-14,-4,0,9208,1
COc1ccccc1C1C(C(N)=O)=C(C)Nc2ncnn21 (stereo not drawn),-1,0,-1,1,16247*,-1
Cc1ccc(CSCCNC(=O)CSCc2ccc([N+](=O)[O-])cc2)cc1,1,-2,-3,0,20785*,-3
O=C(CSc1nc2[nH]ncc2c(=O)[nH]1)Nc1ccccc1,1,22,-2,-1,2590,-1
COc1ccc(NC(=O)c2ccc(S(=O)(=O)N3CCOCC3)cc2)c(OC)c1,8,13,-6,-3,24065*,-2
O=C(Nc1ccccc1Cl)N1CCSc2ccccc21,1,2,4,0,5791,-7
COc1cccc(-n2nnc3c(=O)n(Cc4ccc(Br)cc4)cnc32)c1,3,5,-6,-5,21527*,-4
